TEAD-YAP inh – TEAD-YAP interaction inhibition; HEK-TIYL cells, TEAD-Gal4/YAP UAS-luciferase luminescence; inhibition, % at 9.12 µM; 640,000 compounds, 1.4% hits; in the data active = inhibition above about 32%;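 also: 0% = median of test compound wells and 100% = reference inhibitor wells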
GPR151 activ – human GPR151 activation | PathHunter beta-arrestin GPR151 cells, luminescence | 650,000 compounds, 1% hits | activation, % at 11.2 µM | AID 1508602; in the data active = activation above about 4.9%;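 also: 0% = median of compound wells and 100% = cells with positive control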
FBW7 activator – human FBW7 E3 ligase activation, primary screen | 650,000 compounds, 0.13% hits | AID 1259310 | AlphaScreen FBW7–phospho-cyclin E peptide binding, activator screen | normalized activity (activation), % at 26.1 µM | Q969H0; in the data active = normalized activity above about 1.9%;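 also: purified mutant Fbw7 with reduced substrate affinity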
Target sequence (Q969H0 whole entry, looked up): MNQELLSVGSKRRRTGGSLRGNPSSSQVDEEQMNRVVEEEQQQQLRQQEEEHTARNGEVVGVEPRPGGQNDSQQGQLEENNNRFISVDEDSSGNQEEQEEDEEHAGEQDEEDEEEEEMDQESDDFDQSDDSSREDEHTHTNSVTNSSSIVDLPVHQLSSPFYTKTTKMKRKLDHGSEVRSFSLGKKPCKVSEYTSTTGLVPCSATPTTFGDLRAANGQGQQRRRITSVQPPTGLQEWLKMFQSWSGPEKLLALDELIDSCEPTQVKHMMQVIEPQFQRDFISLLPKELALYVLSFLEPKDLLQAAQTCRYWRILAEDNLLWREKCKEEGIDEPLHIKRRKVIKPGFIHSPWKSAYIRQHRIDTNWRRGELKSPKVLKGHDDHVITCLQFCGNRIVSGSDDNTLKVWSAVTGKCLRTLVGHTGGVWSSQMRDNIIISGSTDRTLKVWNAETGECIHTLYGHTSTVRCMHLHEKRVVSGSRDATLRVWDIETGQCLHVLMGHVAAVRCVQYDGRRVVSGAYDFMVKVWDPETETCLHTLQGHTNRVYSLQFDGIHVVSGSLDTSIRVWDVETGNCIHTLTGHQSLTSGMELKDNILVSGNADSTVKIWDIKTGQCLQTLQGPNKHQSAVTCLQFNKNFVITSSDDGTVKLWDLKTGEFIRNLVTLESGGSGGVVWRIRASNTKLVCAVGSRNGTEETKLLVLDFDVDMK
MITF primary – inhibitors of human MITF | O75030 | AlphaScreen MITF homodimerization, bead proximity signal | inhibition, % at 2.6 µM | 650,000 compounds, 0.91% hits | AID 1259374; in the data active = inhibition above about 50%;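 also: 0% = vehicle wells with protein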
MITF inh conf – confirmation of human MITF inhibitors. shares compounds with MITF primary. AlphaScreen MITF homodimerization, biotin/His-MITF beads. inhibition, % at 2.6 µM. 4,700 compounds, 16% hits. AID 1259372;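 active = inhibition above a cutoff derived from the DMSO control wells, cut at about 28% in these data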;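 also: 0% = MITF dimer wells with DMSO only; inhibitors lower the bead chemiluminescence by keeping MITF from dimerizing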
AS interf DR – optically interferes with AlphaScreen signal in dose response. shares compounds with MITF primary. AlphaScreen optical interference counterscreen, cell-free. IC50, µM. 480 compounds, 6% hits. AID 1259373; call rule not given here
AlphaScreen intf2 – AlphaScreen optical interference, counter-screen. shares compounds with MITF primary. LysRS AlphaScreen counterscreen, signal interference, triplicate. inhibition, % at 2.6 µM. 4,700 compounds, 7.6% hits. AID 1259376;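 active = inhibition above a cutoff derived from the DMSO control wells, cut at about 30% in these data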
* hit, by the source's call. Rows were chosen to be rich in hits. Some 3.4% of all compounds tested hit in one or more screens of this group.

`CC(=O)NC1=NC(=O)/C(=C\c2ccc(Br)o2)S1` gave TEAD-YAP inh -7.9, GPR151 activ 0.3, FBW7 activator -0.1, MITF primary 77.0*, MITF inh conf 66.9*, AS interf DR >6.48 and AlphaScreen intf2 11.7.
For CCCNc1nnnc2c1cnn2-c1ccccc1 the results were TEAD-YAP inh -33.8, GPR151 activ 0.5, FBW7 activator 0.1 and MITF primary 8.1.
`COc1ccc(C2C(C(=O)c3cccs3)=C(O)C(=O)N2CCCn2ccnc2)c(OC)c1` (stereo unspecified) gave TEAD-YAP inh -5.2, GPR151 activ 2.8, FBW7 activator 0.2 and MITF primary -0.2.
For O=C(Cc1ccc(F)cc1)Nc1ccc(Nc2cc(-n3ccnc3)ncn2)cc1 the results were TEAD-YAP inh 13.1, GPR151 activ -2.0, FBW7 activator 0.2 and MITF primary 9.7.
CCOc1ccc(NC2CC(=O)N(c3ccc(Cl)c(Cl)c3)C2=O)cc1 (stereo unspecified) was read as TEAD-YAP inh 1.1, GPR151 activ -0.5, FBW7 activator 0.1 and MITF primary 5.1.
O=C(Nc1ccc(-c2cn[nH]c2)c(C(F)(F)F)c1)C1COc2ccccc2O1 (stereo unspecified) was read as TEAD-YAP inh -37.1, GPR151 activ -0.1, FBW7 activator 0.7, MITF primary 61.3*, MITF inh conf 36.9*, AS interf DR >6.48 and AlphaScreen intf2 3.5.
`O=C(c1ccccc1)N1CCN(c2nc3ccccc3s2)CC1` gave TEAD-YAP inh -19.7, GPR151 activ 0.3, FBW7 activator -0.1 and MITF primary 2.2.
Screening Cc1ccc(/C=C2\SC(=S)N(C)C2=O)o1 returned TEAD-YAP inh 11.9, GPR151 activ 1.9, FBW7 activator -0.5 and MITF primary 6.3.
C[C@@H]1NC(=O)[C@H]2CN(C(=O)NCc3ccccc3)CCN2C1=O was read as TEAD-YAP inh -2.3, GPR151 activ 0.2, FBW7 activator -0.4, MITF primary 71.1*, MITF inh conf 74.8*, AS interf DR >6.48 and AlphaScreen intf2 -11.1.
For COc1ccc(-c2cc(C(F)(F)F)n3nc(C(=O)NC4CCCCC4)cc3n2)cc1 the results were TEAD-YAP inh 3.1, GPR151 activ 1.2, FBW7 activator -0.1 and MITF primary -4.3.
`COc1ccc(CN2CCN(Cc3ccco3)CC2)cc1` gave TEAD-YAP inh -20.8, GPR151 activ -0.6, FBW7 activator -0.2, MITF primary 70.9*, MITF inh conf 9.3 and AlphaScreen intf2 8.6.
`CCOC(=O)c1sc2nc(SCC(=O)Nc3ccc(N(C)C)cc3)n(Cc3ccccc3)c(=O)c2c1C` gave TEAD-YAP inh -4.2, GPR151 activ -0.5, FBW7 activator 0.0 and MITF primary 0.6.
`CCc1nc2sc(C(c3ccc(C(C)C)cc3)N3CCCC3)c(O)n2n1` (stereo unspecified) gave TEAD-YAP inh 0.9, GPR151 activ 0.9, FBW7 activator 0.0, MITF primary 57.3*, MITF inh conf 0.2 and AlphaScreen intf2 -2.6.
CCN1CCN(Cc2coc3ccccc3c2=O)CC1 was read as TEAD-YAP inh -11.5, GPR151 activ -0.3, FBW7 activator 0.6, MITF primary 81.6*, MITF inh conf 41.5*, AS interf DR >6.48 and AlphaScreen intf2 7.3.
Screening COc1ccc(C(=O)Nc2sc(C)c(C)c2C#N)cc1[N+](=O)[O-] returned TEAD-YAP inh 5.8, GPR151 activ -1.1, FBW7 activator 0.1, MITF primary 74.3*, MITF inh conf -5.8 and AlphaScreen intf2 -5.8.
For Clc1cc(Br)ccc1OCCn1ccnc1 the results were TEAD-YAP inh -14.3, GPR151 activ -1.2, FBW7 activator -0.2, MITF primary 53.8*, MITF inh conf 0.0 and AlphaScreen intf2 5.1.
For Cc1ccc2nc(-c3ccncc3)cc(C(=O)Nc3ccc(C(=O)N4CCCC4)cc3)c2c1 the results were TEAD-YAP inh 4.4, GPR151 activ -0.8, FBW7 activator 0.1 and MITF primary 3.5.
`C=CCc1cc(OC)ccc1OCCCNCCN` gave TEAD-YAP inh 0.0, GPR151 activ 0.3, FBW7 activator -0.1 and MITF primary 7.6.
c1cc(Nc2nc(NCCN3CCOCC3)c3ncn(C4CCCCC4)c3n2)ncn1 was read as TEAD-YAP inh -16.1, GPR151 activ -0.8, FBW7 activator -0.1 and MITF primary 1.0.
For COc1cccc(C(=O)N2CCN(Cc3c[nH]c4ccccc34)CC2)c1 the results were TEAD-YAP inh 9.0, GPR151 activ -1.2, FBW7 activator -0.1, MITF primary 72.9*, MITF inh conf -14.0 and AlphaScreen intf2 -2.4.
`CN1CCN(CCC(=O)N/N=C/c2ccc(O)cc2O)CC1` gave TEAD-YAP inh 1.1, GPR151 activ 0.4, FBW7 activator -0.2 and MITF primary -77.5.
Cc1cc(N=Cc2ccc([N+](=O)[O-])o2)ccc1S(=O)(=O)O was read as TEAD-YAP inh 2.2, GPR151 activ 0.4, FBW7 activator -0.3, MITF primary 57.8*, MITF inh conf 47.5*, AS interf DR >6.48 and AlphaScreen intf2 -12.3.
`O=C(COc1ccc(Cl)cc1)NNC(=O)c1ccc(=O)[nH]c1` gave TEAD-YAP inh -1.4, GPR151 activ -0.4, FBW7 activator -0.2, MITF primary 67.5*, MITF inh conf -9.3 and AlphaScreen intf2 -6.9.
For CCN1C(=O)C(CC(=O)Nc2cccc(C)c2)SC1=Nc1ccc(OC)cc1OC (stereo unspecified) the results were TEAD-YAP inh 29.6, GPR151 activ 0.8, FBW7 activator 0.0, MITF primary 54.9*, MITF inh conf 1.6 and AlphaScreen intf2 1.1.
Screening Cn1c(N)c(C#N)c2nc3ccccc3nc21 returned TEAD-YAP inh -2.1, GPR151 activ 1.0, FBW7 activator 0.8 and MITF primary 8.5.
Screening Cc1cccc(C)c1N1CCN(C(=O)c2cc3cc(Br)ccc3oc2=O)CC1 returned TEAD-YAP inh 6.4, GPR151 activ 1.8, FBW7 activator -0.1, MITF primary 88.5*, MITF inh conf -14.7 and AlphaScreen intf2 -0.6.
For COC(=O)c1c(NC(=S)N2CCN(C(=O)C3CCCO3)CC2)sc2c1CCC2 (stereo unspecified) the results were TEAD-YAP inh -0.5, GPR151 activ 0.6, FBW7 activator -0.2 and MITF primary 2.5.
CCOC(=O)c1sc2ncn(CC(=O)Nc3ccc(C(C)C)cc3)c(=O)c2c1C was read as TEAD-YAP inh -3.5, GPR151 activ 3.1, FBW7 activator 0.2 and MITF primary -9.5.
`CCN1CCN(C(c2cccs2)C(C)NC(=O)C(=O)NCc2ccc(OC)cc2)CC1` (stereo unspecified) gave TEAD-YAP inh 2.7, GPR151 activ -0.9, FBW7 activator 0.0 and MITF primary -0.7.
NC(=O)NC(c1ccccc1)c1cccc(Cl)c1 (stereo unspecified) was read as TEAD-YAP inh 1.3, GPR151 activ -0.2, FBW7 activator 0.8 and MITF primary 16.6.

Source: PubChem BioAssay (The Scripps Research Institute Molecular Screening Center)
